Results published in PubChem BioAssay (NCATS).
Inconclusive results are not listed. A call without a number means that no potency is given here. Active and inactive are the calls of the source. Calls follow the shape of the full dose curve.
Potency is read from the fitted curve at half-maximal effect.

Assay: Primary qHTS for Vero E6 cytotoxicity: counterscreen for inhibitors of SARS-S pseudo-typed particle cell entry (AID 1479150)
Conditions: cell viability; series mostly up to 57.1 µM
In the case of `C#CC(C)(CC)OC(=O)c1ccccc1C(=O)O` (configuration not stated), the Potency is reported as “inactive”.
In the case of `Cc1ccccc1N=Nc1ccc(N=Nc2c(O)ccc3ccccc23)c(C)c1`, the Potency is reported as “inactive”.
In the case of `CNC(=O)c1ccc(N2C(=S)N(c3ccc(C#N)c(C(F)(F)F)c3)C(=O)C2(C)C)cc1F`, the Potency is reported as “inactive”.
In the case of `Cc1nnc(C(C)C)n1C1CC2CCC(C1)N2CC[C@H](NC(=O)C1CCC(F)(F)CC1)c1ccccc1` (some centres not stated), the Potency is reported as “inactive”.
With `CNC(=O)c1cc(Oc2ccc(NC(=O)Nc3ccc(Cl)c(C(F)(F)F)c3)c(F)c2)ccn1` the Potency was “inactive”.
With `CC(C)(C)C(O)/C=C/c1ccc2c(c1)OCO2` (configuration not stated) the Potency was “inactive”.
In the case of `CC(=O)N[C@@H](Cc1ccc(O)cc1)C(=O)O`, the Potency is reported as “inactive”.
In the case of `CCCOC(=O)c1ccc(O)cc1`, the Potency is reported as “inactive”.
In the case of `Cn1cncc1[C@@](N)(c1ccc(Cl)cc1)c1ccc2c(c1)c(-c1cccc(Cl)c1)cc(=O)n2C`, the Potency is reported as “inactive”.
In the case of `C[C@H](CN1CCCC1)C(=O)c1ccc(C(F)(F)F)cc1`, the Potency is reported as “inactive”.
For `CC(C)(C)c1cc(C(C)(C)C)c(NC(=O)c2c[nH]c3ccccc3c2=O)cc1O`, the Potency was “inactive”.
With `Cc1c(C(=O)Nc2ccc(N3C[C@@H](C)O[C@@H](C)C3)nc2)cccc1-c1ccc(OC(F)(F)F)cc1` the Potency was “inactive”.
For `Cc1ccc(C(=O)Nc2ccc(CN3CCN(C)CC3)c(C(F)(F)F)c2)cc1C#Cc1cnc2cccnn12`, the Potency was 22.4 µM (active).
For `C[C@@H](N)C(=O)O`, the Potency was “inactive”.
For `CCOP(=O)(OCC)C(C)NC(=O)N(CCCl)N=O` (configuration not stated), the Potency was “inactive”.
With `Oc1c(I)cc(I)c2cccnc12` the Potency was “inactive”.
With `CS(=O)(=O)Nc1ccc([N+](=O)[O-])cc1Oc1ccccc1` the Potency was “inactive”.
